Screens from PubChem.
AI-2 QS modul = Vibrio harveyi AI-2 quorum sensing modulation. Vibrio harveyi JMH597 AI-2 luminescence/OD600 ratio, 9 h; active compounds read low; strain lacks LuxN and CqsS sensors; 0 = neutral-control median. activity change, % at 7.5 µM. 0.4% of 300,000 active. AID 2094; in the data active = activity change below about -75%, passing the limit was not always enough;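 also: luminescence divided by OD600 gain over 9 h not by final OD600 alone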
V-ATPase pHluor = alters yeast V-ATPase proton transport. response, % at 10 µM. S. cerevisiae, pHLuorin cytosolic pH fluorescence. 0.37% of 350,000 active; in the data active = response mostly above about 7.3%, no sharp cut-off; inactive = mostly below about 5.4%; also: actives read high
ATG4B inh = ATG4B (human) cysteine protease inhibition. inhibition, % at 8.33 µM. 0.51% of 340,000 active. ATG4B cleavage of LC3-PLA2, NBD-HPC fluorescence, 1 h; in the data active = inhibition above about 40%
Target sequence (Q9Y4P1 whole entry, looked up): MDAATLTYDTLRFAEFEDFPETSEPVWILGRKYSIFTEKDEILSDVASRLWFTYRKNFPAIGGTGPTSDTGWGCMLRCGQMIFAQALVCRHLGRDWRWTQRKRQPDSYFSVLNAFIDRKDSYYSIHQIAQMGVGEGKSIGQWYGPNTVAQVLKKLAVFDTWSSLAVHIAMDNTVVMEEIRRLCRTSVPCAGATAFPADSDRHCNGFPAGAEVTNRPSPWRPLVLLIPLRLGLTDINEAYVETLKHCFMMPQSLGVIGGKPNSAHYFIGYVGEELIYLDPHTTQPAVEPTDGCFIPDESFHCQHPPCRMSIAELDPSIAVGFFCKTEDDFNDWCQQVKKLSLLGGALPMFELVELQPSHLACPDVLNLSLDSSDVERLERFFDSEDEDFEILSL
Efflux pump mplx = antifungal efflux pump inhibition, Nile Red retention; S. cerevisiae Candida pump triplex; inhibition, % at 10 µM; 0.44% of 330,000 active; AID 485275;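 active = plate passing quality check with inhibition over a set limit, or well fluorescence over plate mean plus 4 SD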;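 also: Nile Red retained in pooled yeast measured as flow cytometry median fluorescence; higher means more Nile Red kept so more efflux inhibition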
SUMO Mot1 rescue = inhibitors of SUMOylation pathway: yeast Mot1-301 growth rescue; AID 2716; growth rescue, % at 18.8 µM; S. cerevisiae Mot1-301 growth rescue, ATP luminescence, 38.5C; percent above DMSO median, 100 means doubled; 1% of 320,000 active;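 active = every valid replicate shows activation above 250% relative to neutral control wells; inactive = the rest, any valid replicate at or below 250%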
Large screens that a line does not name were inactive. Sampled rows, rich in hits. Any-hit rate of the full collection: about 2.5%.

Cn1c(SCC(=O)N2CCOCC2)nnc1-c1ccco1	SUMO Mot1 rescue 352.7
COn1c(SC(C)C)nc2ccccc2c1=O	none
O=C(O)Cn1cc(/C=C2\SC(=O)N(c3ccccc3)C2=O)c2ccccc21	SUMO Mot1 rescue 672.4
CCOC(OCC)c1cn(Cc2ccc(C(=O)c3ccccc3)cc2)nn1	none
COc1ccc([N+](=O)[O-])cc1N(CC(=O)N1CCCC1)S(C)(=O)=O	SUMO Mot1 rescue 355
CC(C)CCOc1ccc(Cl)cc1CN1CCOCC1	SUMO Mot1 rescue 313.2
COC(CNC(=O)c1c[nH]c2ccc(S(=O)(=O)N(C)c3ccc(F)cc3)cc2c1=O)OC	none
CC1CCCCC12NC(=O)N(CC(=O)N1CCN(S(=O)(=O)c3ccc4c(c3)CCC4)CC1)C2=O (stereo not given)	V-ATPase pHluor 25 (no result: AI-2 QS modul, Efflux pump mplx, SUMO Mot1 rescue)
Cc1ccc(NS(=O)(=O)c2c(C(=O)N3CCCCCC3)c(C)n(C)c2C)c(Cl)c1	none
CCOc1ccc(-n2c(=S)sc3c(=O)[nH]c(SCC(=O)NC(C)CC)nc32)cc1 (stereo not given)	none
Cn1c(=N)c(S(=O)(=O)c2ccccc2)cc2c(=O)n3ccccc3nc21	SUMO Mot1 rescue 311.0 (no result: AI-2 QS modul)
O=C(Cn1cnc2ccccc2c1=O)N1CCc2ccccc2C1	SUMO Mot1 rescue 498
Fc1ccc2cc(-c3ccsc3)ncc2c1	SUMO Mot1 rescue 282 (no result: AI-2 QS modul)
CCc1ccc(OCC(=O)NNC(=S)NC(=O)C2CC2)c(Br)c1	AI-2 QS modul -85
CCC(C)(C)n1nnnc1C(c1ccc2ncccc2c1)N1CCCC(C)C1 (stereo not given)	SUMO Mot1 rescue 341.6
CC1(C)NC(=O)N(CCCCOc2cccc(C(F)(F)F)c2)C1=O	V-ATPase pHluor 14.7
S=C(NCc1ccccc1)NCc1ccc(CNC(=S)NCc2ccccc2)cc1	none
O=C(c1cccc(S(=O)(=O)N2CCOCC2)c1)N1CCN(c2ccc(F)cc2)CC1	V-ATPase pHluor 18
O=C(N/C(=C\c1cccs1)C(=O)N1CCCCCC1)c1ccccc1	SUMO Mot1 rescue 312.4
CCCCC(=O)/C=C/n1c(=S)oc2ccccc21	AI-2 QS modul -90
O=C(N/N=C\c1ccc([N+](=O)[O-])o1)C1COc2ccccc2O1 (stereo not given)	AI-2 QS modul -87
O=C(Cc1ccccc1F)Nc1ccc(S(=O)(=O)Nc2ncccn2)cc1	AI-2 QS modul -76
O=S(=O)(c1ccc(S(=O)(=O)N2CCN(C/C=C/c3ccccc3)CC2)cc1)N1CCCC1	SUMO Mot1 rescue 295
CCOC(=O)C1CCCN(c2oc(-c3ccc(OC)cc3)nc2C#N)C1 (stereo not given)	none
Cc1ccc(OCc2cc(C(=O)N3CCCCCCC3)no2)cc1C	none
Nc1nc(-c2ccccc2)nn1S(=O)(=O)c1ccccc1	none
COc1ccccc1/C=C/C=N/NC(=O)c1cc(-c2ccc(C)o2)[nH]n1	SUMO Mot1 rescue 307.9
Cn1nc(C(C)(C)C)cc1C(=O)O	none
COc1ccc(NC(C)=O)cc1NC(=O)CSc1nc2ncccc2[nH]1	SUMO Mot1 rescue 331
CC(C)C(=O)Nc1ccc(-c2nc3ncccc3o2)cc1	none
COc1cc(N2CCCC2)ccc1[N+](=O)[O-]	none
CCN(c1ccccc1)S(=O)(=O)c1csc(C(N)=O)c1	none
CC[n+]1c(/C=C/c2c[nH]c3ccccc23)ccc2cc(C)ccc21	V-ATPase pHluor 8.2 (no result: AI-2 QS modul, Efflux pump mplx, SUMO Mot1 rescue)
Cn1c(=O)c2c(n(Cc3ccccc3)c1=O)NC(=O)C2CC(=O)NCc1cccc(Cl)c1 (stereo not given)	none
O=P(O)(Cc1ccccc1)Cc1ccccc1	none
Cc1ccccc1-c1nc(CN2CCC(C(=O)NCCCN3CCCC3)CC2)c(C)o1	none
CCCCNc1c(C(=O)OCC)c(C)nc2c1cnn2CC	none
CN(CC(=O)Nc1ccccc1Cl)C(=O)COC(=O)c1ccc(Cl)cc1[N+](=O)[O-]	AI-2 QS modul -94
N/C(=N\OC(=O)c1ccc(Cl)cc1)c1nonc1N	SUMO Mot1 rescue 294
COC(=O)c1oc2ccc(Br)cc2c1-n1cccc1	none
CCCCCCCn1c(=N)n(CC(=O)c2ccco2)c2ccccc21	SUMO Mot1 rescue 514
Cn1nc(C(C)(C)C)cc1C(=O)NNC(=O)c1ccc(C(F)(F)F)cc1	SUMO Mot1 rescue 304.4
O=C(CCc1nnc2n(Cc3ccccc3)c(=O)c3ccccc3n12)NCCN1CCOCC1	none
O=C1COc2ccc(C(=O)COC(=O)c3ccc(S(=O)(=O)C(F)F)cc3)cc2N1	AI-2 QS modul -94
CCN(CC)c1ccc(N=Cc2ccccc2[N+](=O)[O-])cc1	ATG4B inh 55
Cc1ccc(NC(=O)CS(=O)CC(=O)N(CC(=O)NC(C)(C)C)c2cccc(C)c2C)cc1 (stereo not given)	none
CCN(CC)c1ccc(/C=N/NC(=O)c2cc(C)nc3ccccc23)cc1	none
COc1cc(CN(C)CCc2ccccc2)ccc1OCc1ccccc1	none
CN(C)C(=O)c1cc2cc([N+](=O)[O-])ccc2s1	none
CCOc1ccc(C(=O)Nc2cnn(Cc3ccc(Cl)c(Cl)c3)c2)cc1	V-ATPase pHluor 40
C=CCN(C(=O)c1csnn1)C(C(=O)NCc1ccc(F)cc1)c1ccccc1F (stereo not given)	none
COc1ccc(CCC(=O)Nc2ccc(Cn3ccnc3)cc2)cc1	none
Cc1cccc(C(=O)O/N=C(\N)Cc2cccc3ccccc23)c1	ATG4B inh 46.2
COc1ccc(OCCSc2nnc(Cc3cccc4ccccc34)n2N)cc1	none
Cc1ccc(S(=O)(=O)N2CCC(C(=O)Nc3ccc(S(=O)(=O)N4CCCC4)cc3)CC2)cc1	none
CCc1sc(C(C2C(=O)CC(C)(C)CC2=O)C2C(=O)CC(C)(C)CC2=O)cc1[N+](=O)[O-]	V-ATPase pHluor 8.1
CCC1(C(=O)OC)NC(c2ccco2)C2C(=O)N(c3ccccc3)C(=O)C21 (stereo not given)	V-ATPase pHluor 14.8
CNC(CC(=O)c1ccc([N+](=O)[O-])cc1)C(Cl)(Cl)Cl (stereo not given)	V-ATPase pHluor 68.6, Efflux pump mplx 9.4 (no result: AI-2 QS modul)
O=C(Cc1ccccc1)Nc1cccc(N2C(=O)C=CC2=O)c1	AI-2 QS modul -88
COc1ccc(CCNC(=O)c2nn(C)c3c2CS(=O)(=O)c2ccccc2-3)cc1OC	none
O=C(Nc1ccc(S(=O)(=O)Nc2ncccn2)cc1)c1cccc(Br)c1	none
O=Cc1ccccc1OCCOc1ccccc1C=O	ATG4B inh 71.0
O=C(NCCc1ccccc1)/C(=C\c1cccc([N+](=O)[O-])c1)NC(=O)c1ccco1	none
O=C(NCc1ccccc1)c1cccc(NC(=O)c2ccccc2)c1	none (no result: AI-2 QS modul, Efflux pump mplx, SUMO Mot1 rescue)
CCCCCNCc1cccc(Br)c1	none
O=C(OCC(=O)N1CCOCC1)c1ccc(Cl)cc1[N+](=O)[O-]	AI-2 QS modul -79
COc1ccc(NC(=O)C2CCN(S(C)(=O)=O)CC2)cc1Cl	SUMO Mot1 rescue 325.3
Cc1c(C2(O)CCCCC2)[nH]c2ccc(C(F)(F)F)cc12	SUMO Mot1 rescue 301.2 (no result: AI-2 QS modul)
